FLuc counter: qHTS profiling assay for firefly luciferase inhibitor/activator using purifed enzyme and Km concentrations of substrates (counterscreen for miR-21 project); Luciferin 4-monooxygenase (Photinus pyralis), P08659; purified FLuc, Km substrates, luminescence inhibition; Potency, µM (series often up to 57.5 µM), for the others: top-dose activity change, negative = inhibition, actives largely listed as inhibitors; actives 6.9% (n = 360,000); AID 588342, 2011;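 note: plate controls were vehicle for no effect and reference inhibitor for full effect; nearly all actives have a fitted effect of over 55% in size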
Target sequence (P08659 whole entry, looked up): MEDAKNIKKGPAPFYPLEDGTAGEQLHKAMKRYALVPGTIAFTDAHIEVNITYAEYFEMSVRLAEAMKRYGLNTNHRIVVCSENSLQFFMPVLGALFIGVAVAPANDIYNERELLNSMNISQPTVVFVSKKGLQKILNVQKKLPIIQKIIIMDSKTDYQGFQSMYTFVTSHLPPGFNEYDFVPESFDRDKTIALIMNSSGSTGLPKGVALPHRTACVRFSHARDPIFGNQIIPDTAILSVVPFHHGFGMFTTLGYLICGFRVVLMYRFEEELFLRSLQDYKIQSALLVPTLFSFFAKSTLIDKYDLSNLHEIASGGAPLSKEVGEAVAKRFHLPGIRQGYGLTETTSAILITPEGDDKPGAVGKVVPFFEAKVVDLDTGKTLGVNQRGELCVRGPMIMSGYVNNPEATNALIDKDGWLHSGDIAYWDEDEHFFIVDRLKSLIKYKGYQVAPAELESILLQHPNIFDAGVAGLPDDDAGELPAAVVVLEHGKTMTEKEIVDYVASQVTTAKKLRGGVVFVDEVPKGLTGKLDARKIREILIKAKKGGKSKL
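Purified P. pyralis luciferase, 10 nM final, with Km-level 10 uM D-luciferin and 10 uM ATP in 50 mM Tris acetate pH 7.5, 10 mM Mg acetate, 0.01% Tween-20, 0.05% BSA; 6-point qHTS titration about 60 µM downward; luminescence read.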
Rab9 prom act: qHTS Assay for Rab9 Promoter Activators; AID 485297, 2010; Potency, µM (series often up to 9.22 µM), for inactives: top-dose activation, negative = inhibition, most hits filed as activators; actives 2.8% (n = 320,000); Huh7 Rab9 promoter-luciferase reporter, luminescence, 24 h; note: % of control where 0% means no effect; nearly all actives have a fitted effect of over 60% in size
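Rab9 promoter-driven luciferase in stably transfected Huh7 cells; 1500 cells/well rested 2 h, exposed to compound in DMSO for 24 h at 37 °C, 5% CO2. Luminescence read 10 min after adding luciferase reagent at ambient temperature.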
SMN2 splice up: qHTS Assay for Enhancers of SMN2 Splice Variant Expression | HEK293 SMN2-luciferase splicing reporter, luminescence, 30-36 h | Potency, µM (top dose mostly 46.1 µM), for the others: at the highest dose activity change, positive = activation, most hits filed as activators | actives 2.8% (n = 210,000) | AID 1458, 2008; note: % of control where 0% means no effect; nearly all actives have a fitted effect of over 55% in size
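HEK293 cells carry an SMN2 […]–luciferase reporter in which exon 7 inclusion puts luciferase in frame. Cells were plated 10-12 h before compound addition, then incubated 30-36 h at 37C. ONE-Glo luminescence was read; sodium butyrate at 4.5 mM final served as control.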
Luc counter: Counterscreen for Luciferase (Kinase-Glo TM) Inhibition; Luciferin 4-monooxygenase (Photuris pensylvanica), Q27757; actives 0.28% (n = 200,000); Potency, µM (doses to about 38.3 µM), inactives show at the top dose activity change, negative = inhibition, most hits filed as inhibitors; AID 1379, 2008; Kinase-Glo luciferase, ATP luminescence, 8 min; note: % is set by controls: 0 for no effect and ±100 for the full control effect; nearly all actives have a fitted effect of over 60% in size
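Compound is pinned into ATP-containing buffer (10 uM ATP, imidazole pH 7.2, 7 mM MgCl2). Kinase-Glo luciferase reagent is then added. Light output is recorded following an 8-min room-temperature incubation.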
NPC1 prom act: qHTS Assay for NPC1 Promoter Activators; Huh7 NPC1 promoter luciferase reporter, 24 h; Potency, µM (highest dose often 9.22 µM), for inactives: at the highest dose activation, hits mostly activators; actives 2.4% (n = 320,000); note: % of control where 0% means no effect; nearly all actives have a fitted effect of over 60% in size
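Luminescence read-out of NPC1 promoter-driven luciferase in stably transfected Huh7 cells; compounds delivered in DMSO and left 24 h at 37C, 5% CO2, qHTS titration format.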
ELG1 genotoxic: qHTS screen for small molecules that induce genotoxicity in human embryonic kidney (HEK293T) cells expressing luciferase-tagged ELG1; HEK293T ELG1-luciferase reporter, luminescence, 16 h; Potency, µM (highest dose often 46 µM), inactives show top-dose activity change, positive = activation, usual class: activators; actives 1.3% (n = 330,000); AID 504466, 2011; note: % of control where 0% means no effect; nearly all actives have a fitted effect of over 60% in size
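Luminescence read-out: rising ELG1-luciferase signal, reflecting elevated ELG1 protein under genetic stress, flags genotoxic compounds. Cells were treated for 16 hr at 37 °C before ONE-Glo detection.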
* hit, by the source's call; ? = inconclusive; / = not tested or not shown; ! = not active in a repeat; [ ] = another dose, or the depositor's remark. A selection: hits, their analogues and other compounds. The true share with any hit is near 7.5%. Calls come from the whole dose curve; as a rule, active = well fitted curve in the direction sought with a large enough effect; inconclusive = small, poorly fitted or top-dose-only effect, or another doubt; inactive = no such curve, though single readings can be large; an effect the other way counts as inactive or inconclusive. Potency is the fitted concentration of half-maximal effect.

SMILES	FLuc counter	Rab9 prom act	SMN2 splice up	Luc counter	NPC1 prom act	ELG1 genotoxic
O=C(NC1CCOC1)c1cc(COc2cccc(C(F)(F)F)c2)on1 (configuration not stated)	23.9µM*	?	/	/	0.1%	?
O=C1C=C(c2ccc(Cl)c(C(F)(F)F)c2)C[C@@H](c2ccc3c(c2)OCO3)C1	2.7%	-2.7%	/	/	-0.6%	-1.3%
O=C(Nc1cccc(Cl)c1)N1CCc2ccccc2C1	9.53µM*	3.16µM*	/	/	2.82µM*	?
N#CCC(=O)N/N=C\c1cccc(OC/C=C/c2ccccc2)c1	13.5µM*	?	/	/	0.562µM*	?
Cc1cccc(Cn2cc3c(=O)n(CC(=O)Nc4cccc(C)c4C)nc-3c3cc(F)ccc32)c1	-6.8%	/	/	/	/	/
O=C(CSC1=NCCS1)Nc1nc2ccccc2s1	19µM*	?	10.2%	-0.8%	29.1%	8.6%
Fc1ccc(CSc2ncnc3scc(-c4ccccc4)c23)cc1	-0.4%	0.8%	-3.4%[1.84 µM]	-1.4%	-1.8%	3.7%
N=c1oc2c3c4c(cc2cc1C(=O)Nc1ccccc1)CCCN4CCC3	1.9µM*	?	10µM*	-2.2%	?	?
Cc1cccc(Nc2nc(-c3ccccn3)cs2)n1	1.69µM*	0.631µM*	3.16µM*	-19.4%	1.26µM*	0.82µM*
CCNC(=O)c1ccc2c(c1)sc1nc(-c3cccc(OC)c3)cn12	-8.0%	/	/	/	/	/
c1ccc(C2=Nc3ccccc3SC2c2nc3ccccc3[nH]2)cc1 (configuration not stated)	16.9µM*	/	?	-11.8%	/	/
N=C(c1ccc([N+](=O)[O-])cc1)N1CCCCC1	-1.6%	-12.4%	-8.4%	-0.8%	-2.6%	-4.2%
COCCC1CCCCN1C(=O)c1ccc2nc(Cc3ccccc3F)oc2c1 (configuration not stated)	8.49µM*	2.82µM*	/	/	1.78µM*	10.3µM*
O=C(/C=C/c1ccccc1)c1ccc2c(c1)OCCCCO2	0.379µM*	1.12µM*	?	-11.2%	1µM*	?
Cc1cccc(NS(=O)(=O)c2cnc(Cl)c(Br)c2)n1	5.4%	-1.0%	-0.3%	-0.2%	-1.4%	0.1%
COc1ccc(OCC(=O)Nc2ccc3c(c2)OCO3)cc1	?	14.4%	/	/	10.5%	21.9%
COC(=O)c1ccccc1-c1ccc(C=O)o1	-1.2%	-2.3%	/	-1.9%	-1.1%	0.8%
O=C(O)c1cc(S(=O)(=O)N2CCN(C(c3ccccc3)c3ccccc3)CC2)ccc1Cl	0.6%	0.2%	/	/	-3.5%	-0.2%
COc1cc(Cl)ccc1OCc1cc(C(=O)N2CCCCCCC2)no1	?	11.4%	/	/	3.2%	3.5%
O=C1CSC(=S)N1N1C(=O)c2cccc([N+](=O)[O-])c2C1=O	?	-14.4%	-11.4%	-1.7%	-7.0%	-12.0%
CC1CCCCC1Nc1nc2ccc(Cl)cc2n2cnnc12 (configuration not stated)	-15.0%	0.3%	/	/	-3.0%	2.9%
Cc1cc(=O)[nH]c(SCC(=O)NC2CCCCCC2)n1	/	/	/	/	/	2.7%
CC1CCc2c(sc3ncnc(NS(=O)(=O)c4cccs4)c23)C1 (configuration not stated)	15.1µM*	1.6%	5.1%	-1.2%	-2.9%	-0.1%
COC(=O)c1c(NC(=O)c2nc(SCc3cccc(C)c3)ncc2Cl)sc2c1CCCC2	0.6%	/	-3.5%	/	/	/
CCn1c(=O)c(CCC(=O)NCC2CCCO2)c(C)c2c(C)nn(-c3ccccc3)c21 (configuration not stated)	0.6%	-6.9%	/	/	-2.8%	-14.8%
SMILES	FLuc counter	Rab9 prom act	SMN2 splice up	Luc counter	NPC1 prom act	ELG1 genotoxic
CS(=O)(=O)N1N=C(c2ccccc2)CC1c1ccc2nccnc2c1 (configuration not stated)	?	3.8%	-4.2%	3.0%	12.8%	0.3%
O=c1[nH]c(/C=C/c2cccc3ccccc23)nc2ccccc12	-3.0%	?	15.4%	5.5%	18.0%	15.0%
O=C(Nc1ccc(-c2nc3cccnc3s2)cc1)c1ccco1	1.07µM*	0.447µM*	1.41µM*	-17.8%	0.501µM*	0.92µM*
CCOC(=O)c1cn(Cc2ccc(C)cc2)c2cc(F)ccc2c1=O	1.4%	-0.1%	/	/	-0.3%	-6.5%
CC(=C/c1ccccc1)/C=C1/SC(N2CCOCC2)=NC1=O	15.1µM*	?	?	-5.6%	?	11.0%
CC(C)Sc1ncc(Cl)c(C(=O)N(Cc2ccc(N(C)C)cc2)C2CCS(=O)(=O)C2)n1 (configuration not stated)	3.5%	/	0.8%	/	/	/
CCOC(=O)c1c(C)[nH]c(CCC(=O)NCc2ccc(OC)c(OC)c2)c1C	-2.8%	/	/	/	/	/
O=C(Nc1cccc2ccccc12)c1ccccc1	13.5µM*	3.55µM*	-2.0%[9.22 µM]	-4.0%[7.66 µM]	?	?
CS(=O)(=O)N1CCN(C(=O)c2cc(-c3cccnc3)nc3ccc(Br)cc23)CC1	-13.4%	0.8%	-8.9%	0.8%	-2.3%	-5.0%
COc1ccc(-c2nn(-c3ccccc3)cc2/C=C/C(=O)NCCCn2ccnc2)cc1OC	26.9µM*	4.0%	/	0.8%	-0.1%	-10.2%
O=C(COC(=O)c1c(F)cccc1F)c1ccc[nH]1	16.9µM*	13.5%	/	/	4.1%	3.8%
O=C(Nc1ccccc1C(=O)NC1CC1)c1ccccc1	4.1%	-1.6%	/	/	-5.7%	2.4%
CCN(CC)C(=O)CSc1ncnc2c1nnn2-c1ccc(OC)cc1	?	0.6%	-26.7%	-7.6%	-1.8%	4.1%
CCOC(=O)c1cc2cc(OC)ccc2[nH]1	12µM*	3.98µM*	-2.6%	-3.2%	3.55µM*	?
CC(NC(=O)CCCCCNC(=O)N1CCn2c1nc1ccccc12)c1ccccc1 (configuration not stated)	-0.7%	-4.6%	/	/	-3.7%	-7.7%
O=C(c1ccco1)n1c(=S)nc2ccccn21	3.79µM*	1.41µM*	?	12.6µM*	2.82µM*	5.01µM*
COc1cccc(NC(=O)c2sc3nc4n(c(=O)c3c2C)CCC4)c1	19µM*!	3.98µM*	/	/	?	?
CC(C)(C)Nc1ncnc2sc(-c3ccccc3)cc12	?	-0.7%	/	/	-1.4%	-4.2%
c1cncc(CSc2ccc(-c3cccs3)nn2)c1	16.9µM*	3.55µM*	14.8%	-4.6%	?	15.0%
Cc1cc(C(=O)CSc2nnnn2C)c(C)n1C1CC1	?	2.82µM*	10µM*	-2.5%	?	?
Cc1noc(C)c1C(=O)Nc1ccc(N(C)C)cc1	0.9%	4.4%	/	/	5.6%	16.5%
